We go through 37 compounds from PubChem BioAssay (EPA / NIEHS).

Activity calls are given as the source filed them. Rule for the calls: active = hit-call score of the fitted dose curve at least 0.9, where 1 is the maximum; inactive = score below 0.9.

For orientation: AC50 means the midpoint of the concentration-response curve, whichever way the signal moves.

Chain of Cellular tumor antigen p53 (Homo sapiens) (P04637 whole entry, looked up): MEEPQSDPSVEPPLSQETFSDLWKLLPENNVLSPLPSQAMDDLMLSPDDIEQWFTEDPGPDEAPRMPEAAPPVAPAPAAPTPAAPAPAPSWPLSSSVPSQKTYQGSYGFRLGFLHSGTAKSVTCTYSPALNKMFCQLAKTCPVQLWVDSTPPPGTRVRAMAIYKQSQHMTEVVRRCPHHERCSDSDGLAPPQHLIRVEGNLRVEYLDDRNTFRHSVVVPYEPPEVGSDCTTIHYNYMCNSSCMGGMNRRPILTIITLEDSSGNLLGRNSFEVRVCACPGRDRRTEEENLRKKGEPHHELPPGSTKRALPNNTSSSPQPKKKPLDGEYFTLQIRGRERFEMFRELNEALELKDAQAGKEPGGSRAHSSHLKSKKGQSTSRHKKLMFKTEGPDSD

Read-out in one test: Cellular tumor antigen p53 (Homo sapiens) (UniProt P04637)
Put plainly: LTEA_HepaRG_TP53: Life Technologies and Expression Analysis (LTEA) Assay for Tumor Protein P53 (TP53) using HepaRG (AID 2283537). As to conditions: mRNA level, 48 h; actives raise or lower the signal. A digest of the protocol: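 HepaRG, 48 h exposure, top 100 uM, half-log 8-point, 0.5% DMSO vehicle, duplicates. Read: TP53 mRNA by TaqMan qRT-PCR, normalised to ACTB/GAPDH/POLR2A; bidirectional fit vs DMSO.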
Consider `CCCCN1C(=O)[C@@H]([C@H](O)C2CCCCC2)NC(=O)C12CCN(Cc1ccc(Oc3ccc(C(=O)O)cc3)cc1)CC2`, for which the result was inactive.
For `c1ccc(C(O[C@@H]2CCCN(CCc3ccc4c(c3)OCO4)C2)c2ccccc2)cc1`, the half-maximal activity concentration (AC50) was 75.4 µM (active).
For the compound `Cn1c(=O)c2[nH]cnc2n(C)c1=O`, the compound was classed as inactive.
On the same count and under the same terms, the result for `CC(C)c1nnc2ccc(-c3ocnc3-c3cc(F)ccc3F)cn12` reads “inactive”; that for `O=C(O)c1cccc(C[C@@H]2COc3ccc(OCc4nc5cc(F)ccc5s4)cc3[C@@H]2O)c1`, “inactive”; that for `CCCCCCCC/C=C\CCCCCCCC(=O)OC[C@@H](O)[C@H]1OC[C@H](O)[C@H]1O`, “inactive”.
Regarding `O=S1(=O)CCCO1`, the compound was called inactive.
The same measure, in the same setting: then `C[C@]12C=CC(=O)C=C1CC[C@H]1[C@@H]3C[C@@H](O)[C@](O)(C(=O)CO)[C@@]3(C)C[C@H](O)[C@@]12F`, with “inactive”; and `CCCCC(CC)C(=O)OCCOCCOCCOC(=O)C(CC)CCCC` (stereo not drawn), with “inactive”.
On the same count and under the same terms, the result for `C=CN1CCCC1=O` reads “inactive”; that for `CC(=O)c1ccccc1`, “inactive”; that for `OC(Cn1cncn1)(Cn1cncn1)c1ccc(F)cc1F`, “inactive”.
Same read-out and setting: then `CCCCOC(=O)c1ccccc1`, with “inactive”; and `c1ccc2cc3ccccc3cc2c1`, with “inactive”; and `CCCCCCCCN(C)C`, with “inactive”.
For the compound `CCn1nc(C)c2c1C(=O)NCC(c1ccc(O)cc1)=N2`, the compound was called inactive.
On the same count and under the same terms, then `CCc1cccc(CC)c1N`, with “inactive”; and `CCN(CC)C(=S)SSC(=S)N(CC)CC`, with “inactive”; and `CCCCCCCCCCCCCCO`, with “inactive”.
Same read-out and setting: the result for `CCCc1ccccc1` reads “inactive”.
For the compound `CCc1ccc(O)c(C(C)(C)C)c1`, the compound was called inactive.
As to `O=C(O)c1ccc2c(c1)nc(C(=O)NC1CCN(C3CC3)CC1)n2Cc1cc(-c2ccc(Cl)s2)on1`, the compound was called inactive.
The same measure, in the same setting: then `NNC(=O)c1ccncc1`, with “inactive”.
The same measure, in the same setting: the result for `CCCCCCCCCC` reads “inactive”.
On to `NC(=O)NN=Cc1ccc([N+](=O)[O-])o1`, for which the AC50 is 9.92 µM (active).
Take `CC1(C)C(=O)N(Cl)C(=O)N1Cl`: the call was inactive.
Same read-out and setting: the result for `CCCCCCCC1CCC(=O)O1` (stereo not drawn) reads “inactive”; that for `c1ccc2ncccc2c1`, “inactive”; that for `CCOC(N)=O`, “inactive”.
Still for that read-out and setting: the result for `Cn1cc[nH]c1=S` reads “inactive”; that for `CCCCCCCCCCCCCCCCOS(=O)(=O)O`, “inactive”.
For `OCCOCCOCCO`, the compound was called inactive.
Turning to `OC(CCl)CCl`, the compound was called inactive.
Take `O=C1CN(N=Cc2ccc([N+](=O)[O-])o2)C(=O)N1`: the compound was classed as inactive.

Read-out in a further test: UDP glucuronosyltransferase (UGT1A1), UGT1A1 (gene 54658)
As to the kind of experiment: LTEA_HepaRG_UGT1A1: Life Technologies and Expression Analysis (LTEA) Assay for UDP glucuronosyltransferase (UGT1A1) using HepaRG (AID 2283538). As to conditions: mRNA level, 48 h; actives raise or lower the signal. In outline: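 mRNA induction or loss of UGT1A1, by TaqMan qRT-PCR, in duplicate HepaRG wells after 48 h exposure to half-log dilutions topping at 100 uM; DMSO (0.5%) served as baseline.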
Take `CCCCN1C(=O)[C@@H]([C@H](O)C2CCCCC2)NC(=O)C12CCN(Cc1ccc(Oc3ccc(C(=O)O)cc3)cc1)CC2`: the AC50 was 2.79 µM (active).
Take `OCC(CO)(CO)CO`: the compound was called inactive.
Take `c1ccc(C(O[C@@H]2CCCN(CCc3ccc4c(c3)OCO4)C2)c2ccccc2)cc1`: the AC50 is 79.1 µM (active).
With `Cn1c(=O)c2[nH]cnc2n(C)c1=O`, the compound was classed as inactive.
In the case of `CC(C)c1nnc2ccc(-c3ocnc3-c3cc(F)ccc3F)cn12`, the AC50 is 0.836 µM (active).
`O=C(O)c1cccc(C[C@@H]2COc3ccc(OCc4nc5cc(F)ccc5s4)cc3[C@@H]2O)c1`: the call was inactive.
Turning to `CCCCCCCC/C=C\CCCCCCCC(=O)OC[C@@H](O)[C@H]1OC[C@H](O)[C@H]1O`, the outcome was inactive.
With `O=S1(=O)CCCO1`, the outcome was inactive.
In the case of `C[C@]12C=CC(=O)C=C1CC[C@H]1[C@@H]3C[C@@H](O)[C@](O)(C(=O)CO)[C@@]3(C)C[C@H](O)[C@@]12F`, the call was inactive.
As to `CCCCC(CC)C(=O)OCCOCCOCCOC(=O)C(CC)CCCC` (stereo not drawn), the outcome was inactive.
The same measure, in the same setting: the result for `C=CN1CCCC1=O` reads “inactive”; that for `CC(=O)c1ccccc1`, “inactive”.
Same read-out and setting: then `OC(Cn1cncn1)(Cn1cncn1)c1ccc(F)cc1F`, with “inactive”.
Still for that read-out and setting: then `CCCCOC(=O)c1ccccc1`, with “inactive”.
Take `c1ccc2cc3ccccc3cc2c1`: the AC50 was 13.1 µM (active).
As for `CCCCCCCCN(C)C`, the call was inactive.
In the case of `CCn1nc(C)c2c1C(=O)NCC(c1ccc(O)cc1)=N2`, the AC50 was 34.1 µM (active).
With `CCc1cccc(CC)c1N`, the result was inactive.
Same read-out and setting: the result for `CCN(CC)C(=S)SSC(=S)N(CC)CC` reads “inactive”; that for `CCCCCCCCCCCCCCO`, “inactive”.
On the same count and under the same terms, the result for `CCCc1ccccc1` reads “inactive”; that for `CCc1ccc(O)c(C(C)(C)C)c1`, “inactive”; that for `O=C(O)c1ccc2c(c1)nc(C(=O)NC1CCN(C3CC3)CC1)n2Cc1cc(-c2ccc(Cl)s2)on1`, “inactive”.
Consider `NNC(=O)c1ccncc1`, for which the compound was classed as inactive.
Turning to `C=CCc1cc(S(=O)(=O)c2ccc(O)c(CC=C)c2)ccc1O`, the compound was called inactive.
With `CCCCCCCCCC`, the result was inactive.
For the compound `NC(=O)NN=Cc1ccc([N+](=O)[O-])o1`, the outcome was inactive.
In the case of `CC1(C)C(=O)N(Cl)C(=O)N1Cl`, the result was inactive.
The same measure, in the same setting: then `CCCCCCOC(=O)CC(CC(=O)OCCCCCC)(OC(=O)CCC)C(=O)OCCCCCC`, with “inactive”; and `CCCCCCCC1CCC(=O)O1` (stereo not drawn), with “inactive”.
As for `c1ccc2ncccc2c1`, the outcome was inactive.
With `CCOC(N)=O`, the result was inactive.
The same measure, in the same setting: then `Cn1cc[nH]c1=S`, with “inactive”; and `CCCCCCCCCCCCCCCCOS(=O)(=O)O`, with “inactive”; and `OCCOCCOCCO`, with “inactive”.
The same measure, in the same setting: the result for `OC(CCl)CCl` reads “inactive”; that for `O=C1CN(N=Cc2ccc([N+](=O)[O-])o2)C(=O)N1`, “inactive”.

Read-out in the next test: UDP glucuronosyltransferase (UGT1A6), UGT1A6 (gene 54578)
Put plainly: LTEA_HepaRG_UGT1A6: Life Technologies and Expression Analysis (LTEA) Assay for UDP glucuronosyltransferase (UGT1A6) using HepaRG (AID 2283539). As to conditions: mRNA level, 48 h; actives raise or lower the signal. A digest of the protocol: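 Measures mRNA change in HepaRG hepatic cells exposed 48 h to chemicals (eight-point, maximum 100 uM, 0.5% DMSO vehicle) in serum-free induction medium. Expression normalized to endogenous controls; DMSO served as negative control and baseline.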
Turning to `CCCCN1C(=O)[C@@H]([C@H](O)C2CCCCC2)NC(=O)C12CCN(Cc1ccc(Oc3ccc(C(=O)O)cc3)cc1)CC2`, the AC50 is 10 µM (active).
For the compound `OCC(CO)(CO)CO`, the result was inactive.
Take `c1ccc(C(O[C@@H]2CCCN(CCc3ccc4c(c3)OCO4)C2)c2ccccc2)cc1`: the concentration at half-maximal activity (AC50) was 83 µM (active).
`Cn1c(=O)c2[nH]cnc2n(C)c1=O`: the compound was classed as inactive.
For the compound `CC(C)c1nnc2ccc(-c3ocnc3-c3cc(F)ccc3F)cn12`, the half-maximal activity concentration (AC50) is 80.3 µM (active).
As for `O=C(O)c1cccc(C[C@@H]2COc3ccc(OCc4nc5cc(F)ccc5s4)cc3[C@@H]2O)c1`, the result was inactive.
The same measure, in the same setting: then `CCCCCCCC/C=C\CCCCCCCC(=O)OC[C@@H](O)[C@H]1OC[C@H](O)[C@H]1O`, with “inactive”; and `O=S1(=O)CCCO1`, with “inactive”; and `C[C@]12C=CC(=O)C=C1CC[C@H]1[C@@H]3C[C@@H](O)[C@](O)(C(=O)CO)[C@@]3(C)C[C@H](O)[C@@]12F`, with “inactive”.
On the same count and under the same terms, the result for `CCCCC(CC)C(=O)OCCOCCOCCOC(=O)C(CC)CCCC` (stereo not drawn) reads “inactive”.
As for `C=CN1CCCC1=O`, the call was inactive.
For `CC(=O)c1ccccc1`, the compound was classed as inactive.
Take `OC(Cn1cncn1)(Cn1cncn1)c1ccc(F)cc1F`: the compound was classed as inactive.
The same measure, in the same setting: then `CCCCOC(=O)c1ccccc1`, with “inactive”; and `c1ccc2cc3ccccc3cc2c1`, with “inactive”; and `CCCCCCCCN(C)C`, with “inactive”.
Take `CCn1nc(C)c2c1C(=O)NCC(c1ccc(O)cc1)=N2`: the compound was classed as inactive.
Same read-out and setting: the result for `CCc1cccc(CC)c1N` reads “inactive”.
Still for that read-out and setting: the result for `CCN(CC)C(=S)SSC(=S)N(CC)CC` reads “inactive”; that for `CCCCCCCCCCCCCCO`, “inactive”.
The same measure, in the same setting: then `CCCc1ccccc1`, with “inactive”.
As for `CCc1ccc(O)c(C(C)(C)C)c1`, the compound was called inactive.
Same read-out and setting: then `O=C(O)c1ccc2c(c1)nc(C(=O)NC1CCN(C3CC3)CC1)n2Cc1cc(-c2ccc(Cl)s2)on1`, with “inactive”; and `NNC(=O)c1ccncc1`, with “inactive”.
On to `C=CCc1cc(S(=O)(=O)c2ccc(O)c(CC=C)c2)ccc1O`, for which the concentration at half-maximal activity (AC50) is 80.7 µM (active).
As to `CCCCCCCCCC`, the outcome was inactive.
Take `NC(=O)NN=Cc1ccc([N+](=O)[O-])o1`: the call was inactive.
As for `CC1(C)C(=O)N(Cl)C(=O)N1Cl`, the outcome was inactive.
As for `CCCCCCOC(=O)CC(CC(=O)OCCCCCC)(OC(=O)CCC)C(=O)OCCCCCC`, the call was inactive.
Still for that read-out and setting: the result for `CCCCCCCC1CCC(=O)O1` (stereo not drawn) reads “inactive”; that for `c1ccc2ncccc2c1`, “inactive”.
With `CCOC(N)=O`, the compound was classed as inactive.
Same read-out and setting: the result for `Cn1cc[nH]c1=S` reads “inactive”; that for `CCCCCCCCCCCCCCCCOS(=O)(=O)O`, “inactive”; that for `OCCOCCOCCO`, “inactive”.
The same measure, in the same setting: the result for `OC(CCl)CCl` reads “inactive”.
On the same count and under the same terms, the result for `O=C1CN(N=Cc2ccc([N+](=O)[O-])o2)C(=O)N1` reads “inactive”.
